40 compounds from PubChem BioAssay (Tox21) can be followed below.

Several values for one entry are separate records, joined by “and”; a condition that tells them apart may be missing. Equal values may be shown once. Inconclusive results are not listed. Where a call stands in place of a potency, no number is given. Activity calls are given as the source filed them. The call rests on the fitted dose curve; in most records, active means well fitted cell-killing curve with a large enough effect in the repeat runs; inconclusive means weak or mixed curves; inactive means flat fitted curve, though single readings scatter.
Potency means the concentration at half of the fitted maximal effect.

A short description of the experiment: qHTS RealTime-Glo MT Cell Viability Assay in HepG2 cells - 8 hour (AID 1224873). Further: nearly all actives have a fitted effect of over 55% in size. The settings on record: RealTime-Glo luminescence; series mostly up to 76.8 µM. From the text:
National Center for Advancing Translational Sciences [NCATS]
NIH Chemical Genomics Center [NCGC]
U.S. Environmental Protection Agency [EPA]
National Institutes of Environmental Health Sciences [NIEHS]
National Toxicology Program [NTP]
U.S. Food and Drug Administration [FDA]
Measure of cell viability is critical in the cell-base assay. Analysis of cell viability is necessary for the characterization of cell responses to cytotoxic drugs and environmental stress. A RealTime-Glo MT Cell Viability Assay to monitor cell viability in real time of continues cell culture during 40 hours of compound treatment was used to screen Tox21 10K library compounds in HepG2 cells. The RealTime-Glo MT Cell Viability Assay is a nonlytic, homogeneous, bioluminescent method to measure cell viability in real time using a simple, plate-based method. The assay involves adding NanoLuc luciferase and a cell-permeant prosubstrate to cells in culture. Viable cells reduce the proprietary prosubstrate to generate a substrate for NanoLuc luciferase. This substrate diffuses from cells into the surrounding culture medium, where it is rapidly used by the NanoLuc Enzyme to produce a luminescent signal. The signal correlates with the number of viable cells, making the assay well suited for cytotoxicity studies.
Tox21 Assay Protocol Summary:
The mixture of HepG2 cell suspension and reagents were dispensed at 600cells/6 ul/well in 1536-well tissue culture treated black solid bottom plates using a Multidrop dispenser. After the assay plates were incubated at a 37 C/5% CO2 incubator for 5 hours, 23 nL of compounds dissolved in DMSO, positive and negative controls was transferred to the assay plate by a pintool work station. The plates were incubated at 37 C for 40 hours. The luminescence intensity were measured at 0h, 8h, 16h, 24h, 32h and 40h time points using ViewLux plate reader during compound treatment.
On the technique in general: In qHTS, concentration-response curves come from the screen itself.
On to `O=C(O)c1cccc(C(F)(F)F)c1`, for which the Potency entry is “inactive”.

For `CN1CCCCC1CCN1c2ccccc2Sc2ccc(S(C)=O)cc21` (stereo not given), the Potency entry was “inactive”.

Regarding `Cc1cccc2cccnc12`, the Potency entry was “inactive”.

`O=[N+]([O-])c1cccc(C(F)(F)F)c1`: the Potency entry was “inactive”.

With `CCCCCCCCCCCCOC(=O)c1ccc(O)cc1`, the Potency result is “inactive”.

`O=C(O)O`: the viability change, negative = cytotoxic is -4.4% [at 6.97 µM] (inactive).

In the case of `CCCCC(CC)COC(=O)CCCCC(=O)OCc1ccccc1` (stereo not given), the Potency result is “inactive”.

For `Cc1cc(C(C)(C)C)cc(C)c1CC1=NCCN1`, the Potency result was “inactive”.

In the case of `CNc1ccc([N+](=O)[O-])cc1`, the Potency result is “inactive”.

Turning to `COc1cccc(OC)c1C(=O)O`, the Potency result was “inactive”.

For `CCC(=O)C(=O)CC`, the Potency entry was “inactive”.

For `CCN(CC)c1ccc2c(-c3ccc(S(=O)(=O)O)cc3S(=O)(=O)[O-])c3ccc(=[N+](CC)CC)cc-3oc2c1`, the Potency entry was “inactive”.

With `O=C(O)c1cc(=O)c2ccccc2o1`, the Potency result was “inactive”.

`C=CC(=O)OCCOC(=O)C=C`: the Potency entry is “inactive”.

Take `CCC(C)(CCC(C)C)C(=O)[O][Sn]([CH3])([CH3])[O]C(=O)C(C)(CC)CCC(C)C` (stereo not given): the Potency result is “inactive”.

Regarding `CCCCCc1ccc(Cl)cc1`, the Potency entry was “inactive”.

For `CN1CCC[C@@H]1CCO[C@](C)(c1ccccc1)c1ccc(Cl)cc1`, the Potency entry was “inactive”.

In the case of `CC(=O)Oc1cc2c(s1)CCN(C(C(=O)C1CC1)c1ccccc1F)C2` (stereo not given), the Potency entry is “inactive”.

Turning to `Cc1cc(=O)oc2cc(O)cc(O)c12`, the Potency entry was “inactive”.

`CC(C)=CCC1=C(O)c2ccccc2C(=O)C1=O`: the Potency entry was “inactive”.

Consider `CCC(C)[O-].CCC(C)[O-].CCOC(=O)/C=C(/C)[O-].[Al+3]`, for which the Potency entry is “inactive”.

In the case of `NC[C@H]1O[C@H](O[C@H]2[C@H](O[C@@H]3O[C@H](CO)[C@@H](O)[C@H]3O)C(O)[C@H](N)C[C@@H]2N)[C@H](N)[C@@H](O)[C@@H]1O` (stereo not given in full), the viability change, negative = cytotoxic is 2.91% [at 6.97 µM] (inactive).

Consider `S=c1nccc[nH]1`, for which the Potency entry is “inactive”.

As to `CC(C)(C)NSc1nc2ccccc2s1`, the Potency result was “inactive”.

`CCCC[P+](C)(CCCC)CCCC`: the Potency entry is “inactive”.

With `C[Si](Cl)(c1ccccc1)c1ccccc1`, the Potency result is “inactive”.

For `CC/C=C\CCCCCO`, the Potency entry was “inactive”.

Take `CC(C)(C)c1ccc(C(O)CCCN2CCC(C(O)(c3ccccc3)c3ccccc3)CC2)cc1` (stereo not given): the Potency is 10.7 µM (active).

On to `O=C(Oc1ccccc1)Oc1ccccc1`, for which the Potency result was “inactive”.

On to `CN1CCN2c3ccccc3Cc3ccccc3C2C1` (stereo not given), for which the Potency entry was “inactive”.

On to `CC1(C)[C@@H](O)CC[C@]2(C)[C@H]3C(=O)C=C4[C@@H]5C[C@@](C)(C(=O)O)CC[C@]5(C)CC[C@@]4(C)[C@]3(C)CC[C@@H]12`, for which the Potency result was “inactive”.

Turning to `CN(C)c1ccc(C(=C2C=CC(=[N+](C)C)C=C2)c2ccc(N(C)C)cc2)cc1`, the Potency is 19.4 µM (active) and 24.5 µM (active).

`O=[N+]([O-])c1ccc(F)c(Cl)c1`: the Potency entry was “inactive”.

As for `C[C@@H](O)[C@H](N)C(=O)O`, the viability change, negative = cytotoxic was 1.46% [at 15.8 µM] (inactive).

For the compound `COC(=O)c1ccccc1C`, the Potency result is “inactive”.

On to `CCCCCCCCCCCCCC[N+](C)(C)Cc1ccccc1`, for which the Potency is 55.8 µM (active) and 21.3 µM (active).

In the case of `CCCCCCC1CCCC(=O)O1` (stereo not given), the Potency entry is “inactive”.

`CCCCCC(C)OC(=O)COc1ccc(Cl)c2cccnc12` (stereo not given): the Potency entry is “inactive”.

For `CCN(CC)C(=O)c1cc(S(=O)(=O)Cc2ccccc2)c(N2CCC(c3ccccc3)CC2)cc1N(CC)CCN(C)C`, the Potency was 17.2 µM (active).

As to `Cc1ccc(O)c(O)c1`, the Potency result is “inactive”.
